The values that follow come from PubChem BioAssay (NCATS).

Inconclusive results are not listed. Values without a mark were called inactive. Active and inactive are the calls of the source. Calls follow the shape of the dose curve; as a rule, active = well fitted curve in the direction sought with a large enough effect; inconclusive = small, poorly fitted or top-dose-only effect, or another doubt; inactive = no such curve, though single readings can be large; an effect the other way counts as inactive or inconclusive.

In one assay the test system is CAOV3. As to the kind of experiment: Primary qHTS to identify gynecologic anti-cancer compounds using libraries of approved drugs and bioactive compounds (AID 1345084). Also: nearly all actives have a fitted effect of over 55% in size. As to conditions: Gynecologic cancer cell panel viability, ATPlite luminescence, 48 h; series mostly up to 57.5 µM. An outline of the steps:
(§1)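 Luminescence from the ATPlite ATP-monitoring reagent indicates viable cell number; lower signal means cytotoxicity. Cells received compound 16 h after seeding and were exposed for 48 h across five concentrations.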
(In qHTS, concentration-response curves come from the screen itself.)

A further assay concerns CASKI. Described as above. As to conditions: Gynecologic cancer cell panel viability, ATPlite luminescence, 48 h; series mostly up to 57.5 µM. In outline: as §1
For orientation: In ATP-based viability assays light output follows the ATP content of the culture.

A further assay deals with Es-2. The assay is described as above. Particulars: Gynecologic cancer cell panel viability, ATPlite luminescence, 48 h; series mostly up to 57.5 µM. An outline of the steps: as §1
The next assay concerns HeLa. The description is as above. As to conditions: Gynecologic cancer cell panel viability, ATPlite luminescence, 48 h; series mostly up to 57.5 µM. An outline of the steps: as §1
For the next assay, the system named is Hek293T. The assay is described as above. Particulars: Gynecologic cancer cell panel viability, ATPlite luminescence, 48 h, control line for the selectivity index; series mostly up to 57.5 µM. An outline of the steps: as §1
A further assay deals with OV90. The assay is described as above. Particulars: Gynecologic cancer cell panel viability, ATPlite luminescence, 48 h; series mostly up to 57.5 µM. An outline of the steps:
as §1

Another assay deals with PA-1. Described as above. As to conditions: Gynecologic cancer cell panel viability, ATPlite luminescence, 48 h; series mostly up to 57.5 µM. An outline of the steps:
as §1

The subject of another assay is SKOV3. Described as above. Particulars: Gynecologic cancer cell panel viability, ATPlite luminescence, 48 h; series mostly up to 57.5 µM. In outline: as §1
For a further assay, the system named is Tov-21-G. Described as above. Particulars: Gynecologic cancer cell panel viability, ATPlite luminescence, 48 h; series mostly up to 57.5 µM. An outline of the steps:
as §1

A further assay relates to Tov112D. The assay is described as above. Particulars: Gynecologic cancer cell panel viability, ATPlite luminescence, 48 h; series mostly up to 57.5 µM. An outline of the steps: as §1
Another assay has as its system C33A. Described as above. As to conditions: Gynecologic cancer cell panel viability, ATPlite luminescence, 48 h; series mostly up to 57.5 µM. In outline: as §1
The subject of a further assay is JEG-3. The description is as above. Particulars: Gynecologic cancer cell panel viability, ATPlite luminescence, 48 h; series mostly up to 57.5 µM. An outline of the steps:
as §1

The nature of assay [1]: qHTS assay to identify inhibitors of the type 1 interferon - major histocompatibility complex class I in skeletal muscle: Counter screen cell viability and HiBit confirmation (AID 1347412). Also: nearly all actives have a fitted effect of over 60% in size. As to conditions: iHSKM muscle cells + IFN-b, HiBiT or CellTiter-Glo, 24 h. An outline of the steps:
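After 24 h with human IFN-beta (4 ng/ml) and compound titrations (top 46 uM final, 1:3, 12 points), HLA-B HiBit myoblasts were lysed for either Nano-Glo HiBiT luminescence or CellTiter Glo viability on paired plates.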
Potency is read from the fitted curve at half-maximal effect.

With `Cc1onc(C(=O)N2CCN(C(c3ccc(Cl)cc3)c3ccc(Cl)cc3)CC2)c1[N+](=O)[O-]`, the Potency in the assay with CAOV3 is 2.24 µM (active); with Es-2, 1 µM (active); in the assay with PA-1, 8.91 µM (active); in the assay with SKOV3 it was 7.94 µM (active); with Tov-21-G, 1.12 µM (active); in the assay with Tov112D, 7.94 µM (active). For the same compound, the Potency entry in the assay on CASKI, in the assay on HeLa, in the assay on Hek293T and with OV90 was “inactive” each time.
Turning to `Cc1ccc(C(=O)Nc2noc3ccccc23)cc1`, the Potency in the assay with CAOV3 is 15.8 µM (active); in the assay with CASKI it was 22.4 µM (active); with Es-2, 15.8 µM (active); in the assay with HeLa, 22.4 µM (active); with Hek293T it was 15.8 µM (active); with OV90, 11.2 µM (active). Moreover, the Potency in the assay on Tov-21-G and in the assay with Tov112D was 28.2 µM (active) each time.
As for `COc1cc2c(NC3CCN(CC4CCCCC4)CC3)nc(N3CCCN(C(C)C)CC3)nc2cc1OCCCN1CCCCC1`, the Potency was 14.1 µM (active) in the assay with C33A; 3.98 µM (active) with Es-2; 20 µM (active) with Hek293T; 5.62 µM (active) in the assay on JEG-3; 3.16 µM (active) in the assay with OV90; 5.62 µM (active) with PA-1. In addition, the Potency was 3.98 µM (active) in the assay on SKOV3, 20 µM (active) in the assay with Tov-21-G, 7.94 µM (active) in the assay with Tov112D and 24.9 µM (active) in assay [1] (Viability).
In the case of `COc1cc(N2CCOCC2)ccc1Nc1ncc(Cl)c(Nc2ccccc2NS(C)(=O)=O)n1`, the Potency was 3.55 µM (active) in the assay on CAOV3; 8.91 µM (active) with CASKI; 3.16 µM (active) with HeLa; 2.82 µM (active) in the assay on PA-1; 3.16 µM (active) with Tov-21-G.
For `CNC(=O)c1ccccc1Nc1nc(Nc2ccc3c(c2OC)CCCC(N2CCN(CCO)CC2)C3)ncc1Cl` (configuration not stated), the Potency was 10 µM (active) in the assay with CAOV3; 17.8 µM (active) in the assay on CASKI; 11.2 µM (active) in the assay on PA-1; 3.98 µM (active) in the assay on SKOV3; 10 µM (active) with Tov-21-G. The Potency result in the assay with JEG-3 was “inactive”.
Regarding `COc1cc2ncnc(Nc3ccc(F)c(Cl)c3)c2cc1NC(=O)/C=C/CN1CCCCC1`, the Potency was 22.4 µM (active) with CAOV3, 10 µM (active) in the assay on SKOV3 and 19.8 µM (active) in assay [1] (HiBiT). Further, in the assay on OV90, the Potency result is “inactive”.
As to `C=CC(=O)Nc1cc(Nc2ncc(Cl)c(-c3c[nH]c4ccccc34)n2)c(OC)cc1N(C)CCN(C)C`, the Potency in the assay on CAOV3 is 17.8 µM (active); with CASKI, 2.24 µM (active); in the assay on HeLa, 12.6 µM (active); with Hek293T it was 11.2 µM (active); in the assay on JEG-3 it was 12.6 µM (active); in the assay with OV90, 3.98 µM (active). The results for the Potency in the assay on PA-1, with Tov-21-G and in the assay with Tov112D were 6.31 µM (active), 15.8 µM (active) and 15.8 µM (active), respectively.
In the case of `CS(=O)(=O)N(CC(=O)NCC1CC1)c1cc(C(F)(F)F)ccc1Cl`, the Potency entry in the assay with CAOV3, in the assay with Es-2, with HeLa, in the assay with Hek293T, in the assay on JEG-3 and in the assay on OV90 was “inactive” throughout. Moreover, the Potency entry in the assay on PA-1, in the assay on SKOV3, in the assay on Tov-21-G and in the assay on Tov112D was “inactive” each time.
As to `COc1cc(C(=O)NC2CCN(C)CC2)ccc1Nc1ncc2c(n1)N(C1CCCC1)CC(F)(F)C(=O)N2C`, the Potency was 25.1 µM (active) in the assay on CAOV3, 22.4 µM (active) with OV90, 0.251 µM (active) with PA-1 and 15.8 µM (active) with SKOV3.
On to `CC(=O)N1CCN(C(=O)Cc2ccc(Nc3ncc(F)c(Nc4ccc(C(=O)Nc5ccccc5Cl)cc4)n3)cc2)CC1`, for which the Potency was 31.6 µM (active) in the assay on CAOV3; 7.94 µM (active) with HeLa; 11.2 µM (active) in the assay on PA-1; 22.4 µM (active) in the assay with SKOV3; 25.1 µM (active) with Tov-21-G; 3.98 µM (active) with Tov112D. For the same compound, the Potency result in the assay on JEG-3 and with OV90 was “inactive” each time.
With `CC1=C(C(=O)OCc2ccccc2)C(c2ccc(-c3ccccc3)cc2)NC(=O)N1CCCCCC(=O)O` (configuration not stated), the Potency result with CASKI, in the assay with Es-2, in the assay on HeLa, in the assay with Hek293T, with JEG-3 and in the assay with OV90 was “inactive” each time. The Potency result in the assay with PA-1, in the assay with SKOV3, with Tov-21-G and in the assay with Tov112D was “inactive” throughout.
Regarding `C#CCN(Cc1cc2c(=O)n(C)c(CN3CCN(C)CC3)nc2cc1Cl)c1ccc(C(=O)NCc2cccnc2)cc1`, the Potency in the assay with CAOV3 is 44.7 µM (active). Also, the Potency entry in the assay with OV90 is “inactive”.
For the compound `Cn1nnc(-c2ccc(-c3ccc(N4C[C@H](COP(=O)(O)O)OC4=O)cc3F)cn2)n1`, in the assay with CAOV3, the Potency entry is “inactive”. For the same compound, the values for the Potency with CASKI and in the assay on OV90 were 12.6 µM (active) and 20 µM (active), respectively.
In the case of `CN(C)c1nc(NC2CCC(NCCc3ccc(Br)cc3OC(F)(F)F)CC2)nc2ccccc12` (configuration not stated), the Potency with CAOV3 is 3.98 µM (active); in the assay on Hek293T, 25.1 µM (active); in the assay with JEG-3 it was 20 µM (active); in the assay with OV90, 14.1 µM (active); in the assay on SKOV3 it was 14.1 µM (active).
As for `CCC1=CC2CN(C1)Cc1c([nH]c3ccccc13)[C@@](C(=O)OC)(c1cc3c(cc1OC)N(C)[C@H]1[C@@](O)(C(=O)OC)[C@H](OC(C)=O)[C@]4(CC)C=CCN5CC[C@]31[C@@H]54)C2` (some centres not stated), the Potency result in the assay with CAOV3 and with CASKI was “inactive” each time. For the same compound, the Potency with Es-2 is 0.282 µM (active); in the assay with HeLa, 0.126 µM (active); in the assay with Tov-21-G, 0.0891 µM (active); with Tov112D it was 0.0708 µM (active).
For the compound `C=CC(=O)Nc1cc(Nc2nccc(-c3c[nH]c4ccccc34)n2)c(OC)cc1N(C)CCN(C)C`, the Potency in the assay on CAOV3 is 28.2 µM (active); in the assay on CASKI, 28.2 µM (active); with Es-2, 20 µM (active); in the assay with HeLa it was 15.8 µM (active); in the assay on PA-1 it was 4.47 µM (active).
`Cc1cc(-c2cc(O)ccc2Cl)cc2nnc(Nc3ccc(OCCN4CCCC4)cc3)nc12`: the Potency in the assay with CAOV3 was 11.2 µM (active); with SKOV3, 28.2 µM (active).
As for `CO[C@H]1/C=C/C=C/C=C/C[C@H](OC(=O)[C@@H](C)NC(=O)C2CCCCC2)[C@H](C)[C@@H](O)/C(C)=C/CCc2cc(O)cc(c2)NC(=O)C1`, the Potency result in the assay with CAOV3 and in the assay with JEG-3 was “inactive” throughout. Moreover, the Potency in the assay with Es-2 was 1.78 µM (active); with HeLa, 3.55 µM (active); in the assay with Hek293T, 0.708 µM (active); with PA-1, 0.355 µM (active); with SKOV3 it was 3.16 µM (active); in the assay on Tov-21-G it was 2.82 µM (active).
On to `CN1CCN(Cc2ccc(-c3cnc4[nH]cc(-c5ccc6[nH]ccc6c5)c4c3)cc2)CC1`, for which the Potency with CAOV3 was 22.4 µM (active); in the assay on Es-2, 22.4 µM (active); in the assay on HeLa, 31.6 µM (active); in the assay with OV90, 10 µM (active); with PA-1, 12.6 µM (active); with SKOV3, 14.1 µM (active). Moreover, the Potency in the assay with Tov-21-G is 20 µM (active).
